Screens (PubChem)
The list is not random: actives were taken first. Their share in the collection is about 1.3%.
RPL19A-GFP yeast – RPL19A-GFP expression modulators in yeast, primary screen, cell-based, S. cerevisiae, multiplex flow cytometry, MLPCN; S. cerevisiae RPL19A-GFP strain, 3 h; hits give low values; percent response vs DMSO, % at 10 µM; hit rate 0.3% among 330,000;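 active = percent response vs DMSO below 50%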;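 note: median channel GFP fluorescence of the barcoded RPL19A-GFP strain; ratio of sample median GFP to plate DMSO average so 100% = DMSO; lower means less RPL19A-GFP as with rapamycin TOR inhibition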
LAP4-GFP MLPCN – modulators of LAP4-GFP expression in yeast, primary screen, S. cerevisiae, multiplex flow cytometry, MLPCN library. 3 h; median GFP as percent of DMSO wells. hit rate 0.34% among 320,000. GFP response vs DMSO, % at 10 µM;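 active = GFP response vs DMSO above a set limit, about the screen mean plus 3 SD, cut at about 150% in these data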
CIT2 TOR yeast – modulators of CIT2-GFP expression in yeast, primary screen, S. cerevisiae, GFP fusion, multiplex flow cytometry, MLPCN library; GFP response vs DMSO, % at 10 µM; S. cerevisiae CIT2-GFP strain, 3 h; 100 means same as DMSO wells; hit rate 0.065% among 320,000;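 active = GFP response relative to DMSO above a set limit, near the screen mean plus 3 SD, cut at about 150% in these data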;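 note: ratio of well median GFP fluorescence to mean of DMSO wells on the plate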
MEP2-GFP yeast – modulators of MEP2-GFP levels in yeast, primary screen, S. cerevisiae, multiplex flow cytometry, MLPCN library; S. cerevisiae MEP2-GFP strain, 3 h; 100% = DMSO control level; GFP response vs DMSO, % at 10 µM; hit rate 0.51% among 330,000;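 active = GFP response versus DMSO above a set limit, roughly screen mean plus 3 SD, cut at about 180% in these data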;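 note: median GFP fluorescence of the barcode-gated MEP2-GFP cells per well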
AGP1-GFP MLPCN – modulators of AGP1-GFP expression in yeast TOR pathway, primary screen, cell-based, multiplex flow cytometry, S. cerevisiae, MLPCN library; 3 h; GFP as percent of DMSO wells; GFP response vs DMSO, % at 10 µM; hit rate 0.02% among 320,000; AID 2066, 2009;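 active = GFP response relative to DMSO above a set limit, near screen average plus 3 SD, cut at about 150% in these data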;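 note: median GFP channel fluorescence of the gated AGP1 strain per well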
Efflux pump inh – inhibitors of Candida efflux pumps in yeast, primary screen, S. cerevisiae, Nile Red, multiplex; S. cerevisiae Candida pump triplex; inhibition, % at 10 µM; hit rate 0.44% among 330,000; AID 485275, 2010;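 active = plate passing quality check with inhibition over a set limit, or well fluorescence over plate mean plus 4 SD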;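 note: Nile Red retained in pooled yeast measured as flow cytometry median fluorescence; 0% = buffer negative control and 100% = Enniatin B positive control; higher means more Nile Red kept so more efflux inhibition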
Cmpd fluor yeast – counter-screen for efflux pump inhibitors: compound fluorescence | shares compounds with Efflux pump inh | S. cerevisiae AD/pABC3, flow cytometry | fluorescence ratio to DMSO, % at 10 µM | hit rate 4% among 1,700;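 active = fluorescence ratio to DMSO above its plate's cutoff, the plate mean ratio plus 5 SD, cut at about 210% in these data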;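 note: unstained yeast with no Nile Red so the signal is compound autofluorescence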
CaMdr1 efflux inh – inhibitors of Candida albicans Mdr1 efflux, confirmation, flow cytometry, singleplex, Cherry Pick1 set. hit rate 1% among 1,700. AID 588518, 2011. inhibition, % at 10 µM. shares compounds with Efflux pump inh. S. cerevisiae AD/CaMDR1, Nile Red efflux; in the data active = inhibition above about 26%;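 note: 0% = DMSO vehicle and 100% = reference inhibitor; higher means more Nile Red retained so more efflux inhibition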
CaCdr2 efflux inh – inhibitors of Candida albicans Cdr2 efflux pump, confirmation, S. cerevisiae AD/CaCDR2, flow cytometry, cherry pick 1, singleplex. Nile Red retention ratio vs DMSO, % at 10 µM. AID 588520, 2011. Nile Red retention. shares compounds with Efflux pump inh. hit rate 4% among 1,700; in the data active = Nile Red retention ratio vs DMSO above about 190%;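 note: higher ratio means more blocking of Cdr2 efflux of the dye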
CaCdr1 efflux inh – inhibitors of Candida albicans Cdr1 efflux pump, confirmation, S. cerevisiae AD/CaCDR1, flow cytometry, cherry pick 1, singleplex; shares compounds with Efflux pump inh; hit rate 1% among 1,700; inhibition, % at 10 µM; Nile Red efflux;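 active = inhibition above the screen-wide mean plus twice its standard deviation, cut at about 32% in these data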
An asterisk follows results filed as active.

Cc1c(NC(=O)Cn2ccc([N+](=O)[O-])n2)c(=O)n(-c2ccccc2)n1C was read as RPL19A-GFP yeast 97.5, LAP4-GFP MLPCN 96.5, CIT2 TOR yeast 93.4, MEP2-GFP yeast 103.4, AGP1-GFP MLPCN 97.3, Efflux pump inh 0.5*, Cmpd fluor yeast 105.0, CaMdr1 efflux inh -0.1, CaCdr2 efflux inh 101.5 and CaCdr1 efflux inh 0.0.
For O=C(O)c1cccc(-c2ccc(/C=c3/sc4nc5ccccc5n4c3=O)o2)c1 the results were RPL19A-GFP yeast 100.3, LAP4-GFP MLPCN 110.7, CIT2 TOR yeast 92.3, MEP2-GFP yeast 94.8, AGP1-GFP MLPCN 103.9, Efflux pump inh 3.9*, Cmpd fluor yeast 132.5, CaMdr1 efflux inh 0.1, CaCdr2 efflux inh 262.1* and CaCdr1 efflux inh 0.3.
Screening O=C(N[C@@H](Cc1ccccc1)C(=O)OCc1ccccc1)c1nc[nH]c1C(=O)N1CCNCC1 returned RPL19A-GFP yeast 114.1, LAP4-GFP MLPCN 109.0, CIT2 TOR yeast 103.8, MEP2-GFP yeast 102.3, AGP1-GFP MLPCN 107.2 and Efflux pump inh 0.1.
COc1cc(SC)ccc1C(=O)Nc1nccs1 was read as RPL19A-GFP yeast 87.1, LAP4-GFP MLPCN 119.7, CIT2 TOR yeast 97.4, MEP2-GFP yeast 96.8, AGP1-GFP MLPCN 89.2, Efflux pump inh 1.0*, Cmpd fluor yeast 107.8, CaMdr1 efflux inh -0.1, CaCdr2 efflux inh 95.6 and CaCdr1 efflux inh -0.1.
Screening Cc1cc(C)cc(N(C(=O)Cn2nnc(-c3ccccc3)n2)C(C(=O)NC2CCCCC2)c2ccccn2)c1 (configuration not stated) returned RPL19A-GFP yeast 106.3, LAP4-GFP MLPCN 98.6, CIT2 TOR yeast 106.7, MEP2-GFP yeast 95.7, AGP1-GFP MLPCN 107.3, Efflux pump inh 6.4*, Cmpd fluor yeast 105.4, CaMdr1 efflux inh -0.1, CaCdr2 efflux inh 100.8 and CaCdr1 efflux inh 0.1.
O=C(Nc1ccc(Cl)cc1)c1ccc(S(=O)(=O)N2CCOCC2)cc1 was read as RPL19A-GFP yeast 98.2, LAP4-GFP MLPCN 93.6, CIT2 TOR yeast 98.0, MEP2-GFP yeast 97.9, AGP1-GFP MLPCN 94.5 and Efflux pump inh 0.1.
`O=S(=O)(NCC1CCCO1)c1ccc(Cl)cc1` (configuration not stated) gave RPL19A-GFP yeast 98.7, LAP4-GFP MLPCN 91.1, CIT2 TOR yeast 100.5, MEP2-GFP yeast 92.9, AGP1-GFP MLPCN 92.5 and Efflux pump inh 0.4.
`COc1cc(SC)ccc1C(=O)Nc1ccccc1` gave RPL19A-GFP yeast 61.3, LAP4-GFP MLPCN 114.3, CIT2 TOR yeast inconclusive, MEP2-GFP yeast 168.7, AGP1-GFP MLPCN 17.6 and Efflux pump inh 0.0.
`COC(=O)C1=C(C)Nc2c(c(=O)n(C)c(=O)n2C)C1c1ccc(Cl)cc1` (configuration not stated) gave RPL19A-GFP yeast 107.8, LAP4-GFP MLPCN 96.9, CIT2 TOR yeast 98.8, MEP2-GFP yeast 103.2, AGP1-GFP MLPCN 102.2, Efflux pump inh 22.2*, Cmpd fluor yeast 101.4, CaMdr1 efflux inh -0.1, CaCdr2 efflux inh 95.6 and CaCdr1 efflux inh -0.1.
